The target in test [1] is T1, 3-phosphoinositide-dependent protein kinase 1 (Homo sapiens) (UniProt O15530).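 Note: values are mean inhibition of PDK1.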
T1 sequence (whole entry): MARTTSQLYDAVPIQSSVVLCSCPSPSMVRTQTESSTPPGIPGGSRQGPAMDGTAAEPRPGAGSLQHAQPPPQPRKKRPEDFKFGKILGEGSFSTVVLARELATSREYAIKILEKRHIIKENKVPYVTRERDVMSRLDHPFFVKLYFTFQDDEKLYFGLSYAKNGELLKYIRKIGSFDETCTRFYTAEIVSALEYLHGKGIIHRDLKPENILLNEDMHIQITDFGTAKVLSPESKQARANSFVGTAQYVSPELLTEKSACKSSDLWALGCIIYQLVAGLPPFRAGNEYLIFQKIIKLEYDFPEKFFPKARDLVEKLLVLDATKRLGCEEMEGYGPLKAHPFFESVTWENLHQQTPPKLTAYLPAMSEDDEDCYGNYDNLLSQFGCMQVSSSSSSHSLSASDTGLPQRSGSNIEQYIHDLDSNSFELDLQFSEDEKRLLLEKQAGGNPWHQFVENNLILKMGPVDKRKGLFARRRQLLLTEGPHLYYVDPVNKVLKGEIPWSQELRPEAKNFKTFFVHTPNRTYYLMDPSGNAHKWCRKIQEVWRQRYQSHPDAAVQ
The note with it: at 0.1 µM.

The target of test [2] is cAMP-dependent protein kinase catalytic subunit alpha (Homo sapiens) (UniProt P17612). The note with it: at 0.1 µM.
The target is the same in test [3]. Particulars: at 1 µM.
The target of test [4] is Protein kinase C alpha type (Homo sapiens) (UniProt P17252). Particulars: at 0.1 µM.
Test [5] shares this target. The note with it: at 1 µM.
Test [6] deals with Protein kinase C beta type (Homo sapiens) (UniProt P05771). Particulars: at 0.1 µM.
Chain of Protein kinase C beta type (Homo sapiens) (P05771 2-671 limits assumed): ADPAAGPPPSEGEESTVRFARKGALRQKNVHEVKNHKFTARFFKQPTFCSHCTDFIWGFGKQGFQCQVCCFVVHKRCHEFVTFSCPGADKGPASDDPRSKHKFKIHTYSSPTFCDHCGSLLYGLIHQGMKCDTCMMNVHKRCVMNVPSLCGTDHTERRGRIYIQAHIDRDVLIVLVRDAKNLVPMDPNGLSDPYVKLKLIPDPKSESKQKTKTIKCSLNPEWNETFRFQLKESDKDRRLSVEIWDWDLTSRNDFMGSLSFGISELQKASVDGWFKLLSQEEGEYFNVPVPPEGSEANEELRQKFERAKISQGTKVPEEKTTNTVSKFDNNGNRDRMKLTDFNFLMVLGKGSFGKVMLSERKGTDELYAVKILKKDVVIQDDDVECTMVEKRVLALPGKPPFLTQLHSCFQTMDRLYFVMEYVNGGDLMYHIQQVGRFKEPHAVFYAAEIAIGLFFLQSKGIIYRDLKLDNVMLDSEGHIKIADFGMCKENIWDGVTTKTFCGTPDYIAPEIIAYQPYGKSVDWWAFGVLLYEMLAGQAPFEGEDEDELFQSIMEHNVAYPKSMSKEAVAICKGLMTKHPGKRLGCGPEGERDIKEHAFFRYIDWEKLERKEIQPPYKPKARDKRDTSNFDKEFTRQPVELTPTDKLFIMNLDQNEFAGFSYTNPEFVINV
For test [7] the target is unchanged. The note with it: at 1 µM.
The target in test [8] is Protein kinase C eta type (Homo sapiens) (UniProt P24723). Particulars: at 0.1 µM.
Chain of Protein kinase C eta type (Homo sapiens) (P24723 whole entry): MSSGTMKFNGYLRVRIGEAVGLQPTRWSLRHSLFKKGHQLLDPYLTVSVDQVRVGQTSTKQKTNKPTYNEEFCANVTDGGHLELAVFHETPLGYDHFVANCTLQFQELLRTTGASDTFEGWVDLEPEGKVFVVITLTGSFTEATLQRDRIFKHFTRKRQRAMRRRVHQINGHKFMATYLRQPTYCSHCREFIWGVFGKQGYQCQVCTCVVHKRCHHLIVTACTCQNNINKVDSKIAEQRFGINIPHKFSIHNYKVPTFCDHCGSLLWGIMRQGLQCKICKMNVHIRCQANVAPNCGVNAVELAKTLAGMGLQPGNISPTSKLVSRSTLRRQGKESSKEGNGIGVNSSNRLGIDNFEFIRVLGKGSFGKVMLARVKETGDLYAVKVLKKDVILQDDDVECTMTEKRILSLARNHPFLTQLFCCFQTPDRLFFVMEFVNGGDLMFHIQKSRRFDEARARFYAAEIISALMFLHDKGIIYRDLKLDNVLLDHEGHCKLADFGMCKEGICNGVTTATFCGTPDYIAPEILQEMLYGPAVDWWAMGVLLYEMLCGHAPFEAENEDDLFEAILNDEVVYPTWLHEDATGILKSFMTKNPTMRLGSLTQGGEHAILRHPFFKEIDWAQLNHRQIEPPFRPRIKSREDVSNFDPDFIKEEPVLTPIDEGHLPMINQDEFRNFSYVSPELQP
Test [9] has the same target. Particulars: at 1 µM.
Test [10] deals with Protein kinase C gamma type (Homo sapiens) (UniProt P05129). Particulars: at 0.1 µM.

As usually defined, the inhibition is the drop in the measured response relative to a control, in per cent. Regarding `C[C@@H](Oc1cc(-n2cnc3ccc(OCC4CCN(C)CC4)cc32)sc1C(N)=O)c1ccccc1Cl`, the inhibition is 2.77% in test [1]; 3.4% in test [2]; -1.07% in test [3]; 1.11% in [4]; 5.2% in [5]; 1.4% in [6]. In addition, the inhibition in test [7] was found to be 3.67%; in test [8], 5.52%; in [9] it was 5.34%; in test [10], 3.17%.

As for `FC(F)(F)c1cccc(Nc2nccc(-c3cnn4nc(-c5ccccc5)ccc34)n2)c1`, the inhibition in test [1] is -0.51%; in test [2] it was 1.63%; in test [3] it was 0.52%; in [4], -0.27%; in test [5], 0.87%; in test [6], -0.86%. For the same compound, the inhibition in test [7] was determined as 2.15%; in test [8], 2.08%; in [9], 3.01%; in test [10], 2.43%.

As to `Fc1ccc(-c2c(-c3ccncc3)nc3n2CCS3)cc1`, the inhibition in [1] was 2.05%; in test [2], -0.65%; in [3] it was 13.2%; in test [4], -2.65%; in test [5], -2.48%; in test [6] it was 2.56%. For the same compound, the inhibition in [7] is 15.9%; in [8], -2.42%; in test [9] it was 7.59%; in test [10] it was 1%.

`O=C1NC(=O)C(c2cccc(Cl)c2)=C1Nc1ccc(Cl)c(C(=O)O)c1`: the inhibition was 1.28% in test [1]; 2.1% in [2]; 1.05% in [3]; 0.36% in [4]; 0.21% in test [5]; 0.61% in [6]. For the same compound, the inhibition was 1.11% in test [7], 3.84% in test [8], 8.96% in [9] and 4.02% in [10].

Regarding `Clc1ccc(CNc2nccc(-c3cnn4ncccc34)n2)cc1`, the inhibition in test [1] worked out at 2.08%; in [2], 0.38%; in [3], 1.31%; in test [4] it was 0.92%; in test [5], 4.19%; in [6], 0.26%. For the same compound, the inhibition in test [7] was found to be 1.03%; in [8], 2.3%; in [9] it was 7.54%; in test [10], 0.4%.

Take `NC(=O)c1ccc(Oc2nccc(-c3c(-c4ccc(F)cc4)ncn3C3CCNCC3)n2)cc1`: the inhibition in test [1] is 1.43%; in test [2], 8.89%; in test [3], 43%; in test [4], 1.16%; in [5], 2.25%; in test [6], 1.04%. Also, the inhibition in test [7] worked out at 5.96%; in [8], 5.08%; in test [9], 5.97%; in [10], 2.56%.

On to `CCC(=O)Nc1ccc(C)c(-c2ccc(C(=O)NCC3CC3)cc2)c1`, for which the inhibition in test [1] was 2.1%; in test [2], 2.1%; in [3], 1.49%; in test [4], -0.25%; in test [5], 0.8%; in [6] it was 0.07%. Besides, the inhibition in [7] is -0.89%; in test [8], 5.65%; in test [9], 3.46%; in test [10], 0.1%.

On to `COc1cc(N2CCN(C(C)C)CC2)ccc1Nc1nc(Nc2ccc(F)cc2C(=O)NC[C@@H](O)CO)c2cc[nH]c2n1`, for which the inhibition is -0.19% in [1]; -1.57% in test [2]; 0.73% in test [3]; -2.86% in test [4]; -2.46% in [5]; 1.6% in [6]. Moreover, the inhibition is 4.35% in test [7], 4.05% in [8], 7.17% in [9] and -2.06% in test [10].

For the compound `CCc1nccc2c1nc(-c1nonc1N)n2CC`, the inhibition in test [1] was found to be 0.73%; in test [2] it was 1.21%; in test [3], 4.19%; in [4] it was 1.25%; in test [5], 2.71%; in [6], 2.42%. The inhibition in test [7] was 20%; in test [8] it was 4.76%; in test [9], 21.1%; in test [10], -1.83%.

Regarding `Fc1ccc(-c2ncn(CCCN3CCOCC3)c2-c2ccncc2)cc1`, the inhibition in test [1] is -0.98%; in test [2], 0.23%; in [3], 1.67%; in test [4] it was 1.44%; in test [5], 1.07%; in [6] it was -0.46%. Besides, the inhibition was -0.8% in [7], -2.71% in [8], -1.13% in [9] and -1.84% in [10].

As to `CCc1ccc(Oc2nccc(-c3c(-c4ccc(F)cc4)ncn3C3CCNCC3)n2)cc1`, the inhibition in [1] was 1.58%; in test [2] it was 25.9%; in test [3] it was 75%; in test [4] it was 0.98%; in test [5], 7.86%; in test [6] it was 3.94%. Besides, the inhibition was 14.9% in test [7], 7.26% in test [8], 5.32% in test [9] and -0.16% in [10].

Take `c1ccc(Oc2ccc(Nc3ncc(-c4ccccc4)o3)cc2)cc1`: the inhibition is 3.8% in test [1]; 1.26% in test [2]; 5.43% in test [3]; 1.03% in test [4]; 1.47% in test [5]; 1.14% in [6]. Besides, the inhibition was 0.76% in [7], -1.38% in test [8], -0.47% in test [9] and 1.13% in [10].

With `NS(=O)(=O)c1ccc(N/N=C2\C(=O)Nc3ccc(-c4cnco4)cc32)cc1`, the inhibition in [1] was 2.95%; in [2], -3.28%; in [3] it was -2.27%; in [4], -4.06%; in test [5] it was -1.84%; in test [6], 1.26%. The inhibition in test [7] was 0.36%; in test [8], 3.38%; in [9], 1.24%; in test [10], -1.13%.

Turning to `CNC(=O)c1cncc(/C=C/c2c(C)cccc2C)c1`, the inhibition was 2.19% in test [1]; -2.91% in [2]; -3.45% in [3]; -2.57% in [4]; -1.89% in test [5]; 1.56% in test [6]. Besides, the inhibition is -0.29% in test [7], 3.75% in [8], 1.62% in test [9] and -0.51% in test [10].

As to `Fc1ccc(-c2nc3n(c2-c2ccncc2)CCS3)cc1`, the inhibition is 1.88% in test [1]; -0.98% in [2]; 0.45% in [3]; -2.53% in test [4]; -1.43% in test [5]; 0.64% in [6]. Besides, the inhibition in test [7] is 9.28%; in test [8], 4.25%; in test [9], 4.84%; in [10] it was 2.76%.

`COc1cccc(/C=N/Nc2ncnc3c2cnn3-c2cccc(OC)c2)c1`: the inhibition in test [1] was 1.13%; in test [2] it was 1.27%; in test [3], 1.21%; in [4], 0.12%; in test [5], 0.85%; in test [6] it was -0.96%. The inhibition worked out at 0.85% in test [7], 5.46% in test [8], 4.14% in [9] and 3.43% in test [10].

In the case of `COc1cc2ncn(-c3cc(OCc4ccccc4C(F)(F)F)c(C(C)=O)s3)c2cc1OC`, the inhibition was 0.15% in [1]; 1.04% in [2]; 1.7% in [3]; -0.12% in test [4]; 0.82% in test [5]; 1.02% in test [6]. Besides, the inhibition in test [7] is 0.44%; in test [8], 3.8%; in [9] it was 3.47%; in [10], -0.98%.

These data come from ChEMBL document CHEMBL1961873, “Compounds: GSK PKIS; Assays: Nanosyn kinase panel” (2012).
